{"source": "PubChem BioAssay (NCI)", "note": "The panel holds about 79,000 compounds, 15% with a hit somewhere; the sample as a whole holds those more often. Values without a mark were called inactive. The source made the active and inactive calls. No stated cut-off is given here; in the data, active means growth inhibition above about 70%; inactive means the rest."}
{"experiment": "NCI Yeast Anticancer Drug Screen. Data for the mlh1 rad18 strain (AID 175)", "settings": "S. cerevisiae mlh1 rad18 strain growth inhibition; at 50.0 µM (retest, dose inferred, filed as 5.0); active compounds read high", "summary_of_the_method": "(§1)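 Cells of a genetically altered yeast strain, deficient in DNA damage repair, were treated with compound. Their growth was then compared with that of vehicle-treated cultures to give inhibition.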"}
{"smiles": "O=C(c1ccccc1)c1cccc2ccccc12", "growth inhibition": "14%"}
{"smiles": "O=C1C(c2c[nH]c3ccccc23)=Nc2ccc(Br)cc21", "growth inhibition": "35%"}
{"smiles": "COc1cccc(CCCNC(=O)Cc2ccccc2CO)c1", "growth inhibition": "10%"}
{"smiles": "C/C(=N\\NC(=S)N1CCN(C2CCCCC2)CC1)c1ccccn1", "growth inhibition": "85% (active)"}
{"smiles": "CN(C)CCOC(=O)C1(CCC2CCCCC2)CCCCC1", "growth inhibition": "77% (active)"}
{"smiles": "O=c1c(Cl)cc2nc3ccccc3sc-2c1Cl", "growth inhibition": "87% (active)"}
{"smiles": "COc1ccc2nc(NC(=O)Nc3c(Cl)cccc3Cl)sc2c1", "growth inhibition": "98% (active)"}
{"smiles": "Cc1c[nH]c2nc(C)n(-c3ccccc3)c(=N)c12", "growth inhibition": "-2%"}
{"smiles": "O=C(C1=NNC(c2ccccc2)C1C(=O)c1ccccc1)c1ccccc1", "note": "(stereo not given)", "growth inhibition": "86% (active)"}
{"smiles": "CCOC(=O)N1CCN(C=S)CC1", "growth inhibition": "-1%"}
{"smiles": "COC(=O)N(C[C@@H]1C=CCCC1)c1ccccc1I", "growth inhibition": "70% (active)"}
{"smiles": "N=c1ccc2c(c1)[nH]c1c3ccccc3[nH]c3cccc2c31", "growth inhibition": "97% (active)"}
{"smiles": "CC1(C)[C@H]2CC[C@]1(C)[C@H](OC(=O)NNC(=O)O[C@@H]1C[C@@H]3CC[C@@]1(C)C3(C)C)C2", "growth inhibition": "68%"}
{"smiles": "N#CC1(C#N)C(C#N)(C#N)C12CCCCCC2", "growth inhibition": "98% (active)"}
{"smiles": "CCOP(=O)(OCC)OC1c2[nH]ccc2-c2cc(C(=O)OC)[nH]c2C1OC", "note": "(stereo not given)", "growth inhibition": "15%"}
{"smiles": "O=[N+]([O-])/C(=C\\c1cccs1)c1ccccc1", "growth inhibition": "99% (active)"}
{"smiles": "Cc1ccccc1NC(=O)C(=O)C(C#N)c1c(Cl)cccc1Cl", "note": "(stereo not given)", "growth inhibition": "3%"}
{"smiles": "O=C1c2c(F)c(F)c(F)c(F)c2SC2=NCCN12", "growth inhibition": "98% (active)"}
{"smiles": "CCCC(C)OC(=O)Nc1cccc(Cl)c1", "note": "(stereo not given)", "growth inhibition": "16%"}
{"smiles": "Nc1nc(SCc2ccccc2)c2ncn(CCCl)c2n1", "growth inhibition": "3%"}
{"smiles": "CCCCOC(=O)c1nc(N(CC2CCCCC2)C(=O)NC)sc1NC(=O)NC", "growth inhibition": "96% (active)"}
{"experiment": "NCI Yeast Anticancer Drug Screen. Data for the mlh1 rad18 strain (AID 175)", "settings": "S. cerevisiae mlh1 rad18 strain growth inhibition; at 50.0 µM; active compounds read high", "summary_of_the_method": "as §1"}
{"smiles": "COc1ccc(N=Cc2cc(Br)cc(Br)c2O)cc1.COc1ccc(N=Cc2cc(Br)cc(Br)c2O)cc1.[Co]", "growth inhibition": "80.8% (active)"}
{"smiles": "O=C(/C=C/C(=O)N1CCCC1)N1CCCC1", "growth inhibition": "37.4%"}
{"smiles": "O=S(c1ccccc1)c1c(Cl)c(Cl)nc(Cl)c1Cl", "note": "(stereo not given)", "growth inhibition": "99.5% (active)"}
{"smiles": "CSc1nc(N)c2cnn(C3OC(CO)C(O)C3O)c2n1", "note": "(stereo not given)", "growth inhibition": "22%"}
{"smiles": "COc1cccc(C=O)c1O", "growth inhibition": "62.5%"}
{"smiles": "Cn1c(=O)c2c(ncn2CCCCOc2ccc3c(c2)[n+]([O-])nc(N)[n+]3[O-])n(C)c1=O", "growth inhibition": "75.8% (active)"}
{"smiles": "Cn1ncc2c(Nc3cccc(Cl)c3)nc(Nc3cccc(Cl)c3)nc21", "growth inhibition": "95.7% (active)"}
{"smiles": "Cc1cc(C)n2nc(N)c(C#N)c2c1C#N", "growth inhibition": "62%"}
{"smiles": "COc1ccc(C2c3cc4c(cc3OC(O)C2C)OCO4)cc1", "note": "(stereo not given)", "growth inhibition": "97.5% (active)"}
{"smiles": "Nc1ccccc1[S][Sn]([c]1ccccc1)([c]1ccccc1)[c]1ccccc1", "growth inhibition": "98.3% (active)"}
{"smiles": "Cn1c(Sc2ccc(-c3cccnc3)n2C)ccc1-c1cccnc1", "growth inhibition": "97.3% (active)"}
{"smiles": "Nc1nnc(-c2cc(=O)c3cc(Cl)ccc3o2)s1", "growth inhibition": "10.4%"}
{"smiles": "COc1ccc(CNc2nc3cc(C(F)(F)F)ccc3nc2C)cc1OC", "growth inhibition": "89.2% (active)"}
{"smiles": "CC(=O)OCC1CC2OC2CC1C", "note": "(stereo not given)", "growth inhibition": "63%"}
{"smiles": "CCCCN(CCCC)CC(O)c1cc(-c2ccc(Cl)cc2)nc2cc(C)ccc12", "note": "(stereo not given)", "growth inhibition": "99.1% (active)"}
{"smiles": "NC(=S)n1nc(-c2ccccc2)c(N=Nc2ccccc2Cl)c1-c1ccccc1", "growth inhibition": "90.6% (active)"}
{"smiles": "CCCCCCCCCCCCN(CCO)CCO", "growth inhibition": "85.2% (active)"}
{"smiles": "CC(C)CCSc1ncnc2nc[nH]c12", "growth inhibition": "33.8%"}
{"smiles": "O=C(c1ccccc1)c1cccc2ccccc12", "growth inhibition": "88.2% (active)"}
{"smiles": "O=C1C(c2c[nH]c3ccccc23)=Nc2ccc(Br)cc21", "growth inhibition": "83.7% (active)"}
{"smiles": "COc1cccc(CCCNC(=O)Cc2ccccc2CO)c1", "growth inhibition": "-46.8%"}
{"smiles": "C/C(=N\\NC(=S)N1CCN(C2CCCCC2)CC1)c1ccccn1", "growth inhibition": "95.7% (active)"}
{"smiles": "CN(C)CCOC(=O)C1(CCC2CCCCC2)CCCCC1", "growth inhibition": "93.3% (active)"}
{"smiles": "O=c1c(Cl)cc2nc3ccccc3sc-2c1Cl", "growth inhibition": "83% (active)"}
{"smiles": "COc1ccc2nc(NC(=O)Nc3c(Cl)cccc3Cl)sc2c1", "growth inhibition": "98.3% (active)"}
{"smiles": "Cc1c[nH]c2nc(C)n(-c3ccccc3)c(=N)c12", "growth inhibition": "8.65%"}
{"smiles": "O=C(C1=NNC(c2ccccc2)C1C(=O)c1ccccc1)c1ccccc1", "note": "(stereo not given)", "growth inhibition": "81.2% (active)"}
{"smiles": "CCOC(=O)N1CCN(C=S)CC1", "growth inhibition": "38.2%"}
{"smiles": "COC(=O)N(C[C@@H]1C=CCCC1)c1ccccc1I", "growth inhibition": "89.9% (active)"}
{"smiles": "N=c1ccc2c(c1)[nH]c1c3ccccc3[nH]c3cccc2c31", "growth inhibition": "87% (active)"}
{"smiles": "CC1(C)[C@H]2CC[C@]1(C)[C@H](OC(=O)NNC(=O)O[C@@H]1C[C@@H]3CC[C@@]1(C)C3(C)C)C2", "growth inhibition": "-16%"}
{"smiles": "N#CC1(C#N)C(C#N)(C#N)C12CCCCCC2", "growth inhibition": "99.2% (active)"}
{"smiles": "CCOP(=O)(OCC)OC1c2[nH]ccc2-c2cc(C(=O)OC)[nH]c2C1OC", "note": "(stereo not given)", "growth inhibition": "61.4%"}
{"smiles": "O=[N+]([O-])/C(=C\\c1cccs1)c1ccccc1", "growth inhibition": "99.3% (active)"}
{"smiles": "Cc1ccccc1NC(=O)C(=O)C(C#N)c1c(Cl)cccc1Cl", "note": "(stereo not given)", "growth inhibition": "25.9%"}
{"smiles": "O=C1c2c(F)c(F)c(F)c(F)c2SC2=NCCN12", "growth inhibition": "78.7% (active)"}
{"smiles": "CCCC(C)OC(=O)Nc1cccc(Cl)c1", "note": "(stereo not given)", "growth inhibition": "97.6% (active)"}
{"smiles": "Nc1nc(SCc2ccccc2)c2ncn(CCCl)c2n1", "growth inhibition": "20.9%"}
{"smiles": "CCCCOC(=O)c1nc(N(CC2CCCCC2)C(=O)NC)sc1NC(=O)NC", "growth inhibition": "29.2%"}
